Measurements reported in PubChem BioAssay AID434926 (Sanford-Burnham Center for Chemical Genomics, 2010).
The list shows a part of the results. A number with no mark means an inactive call.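 Rule for the calls: active = at least twofold enzyme activation in any of six single-dose repeats, which the averaged readout prints as negative percent; inactive = the rest.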

Biological target: Intestinal-type alkaline phosphatase (Homo sapiens) (UniProt P09923)
Test: enhancement of intestinal alkaline phosphatase activity – biochemical, luminescence, single concentration, uHTS hits, confirmation (AID 434926)
Details: purified IAP, CDP-Star luminescence, 30 min; at 8.3 µM; hits give low values

Sequence of Intestinal-type alkaline phosphatase (Homo sapiens) (P09923 whole entry, looked up): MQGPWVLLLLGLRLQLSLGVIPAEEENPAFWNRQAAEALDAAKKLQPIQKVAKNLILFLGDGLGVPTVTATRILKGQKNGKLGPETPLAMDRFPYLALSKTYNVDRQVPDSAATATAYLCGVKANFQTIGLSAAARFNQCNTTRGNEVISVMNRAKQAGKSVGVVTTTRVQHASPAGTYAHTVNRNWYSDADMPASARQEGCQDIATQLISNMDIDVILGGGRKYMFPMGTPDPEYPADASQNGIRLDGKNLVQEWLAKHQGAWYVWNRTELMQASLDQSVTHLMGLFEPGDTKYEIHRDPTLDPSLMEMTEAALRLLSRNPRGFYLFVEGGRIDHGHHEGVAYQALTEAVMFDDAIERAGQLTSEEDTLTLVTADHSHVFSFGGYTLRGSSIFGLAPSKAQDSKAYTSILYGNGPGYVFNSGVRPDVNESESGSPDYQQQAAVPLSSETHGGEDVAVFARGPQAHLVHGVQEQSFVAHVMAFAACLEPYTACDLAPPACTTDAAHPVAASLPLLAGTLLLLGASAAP

Row | SMILES | activation (%Activity, negative = activation) [%]
1 | COc1ccccc1N=Nc1c(O)[nH]c(=S)[nH]c1=O | 4.66
2 | CN(c1ccccc1)c1ccc([N+](=O)[O-])c2nonc12 | -1.35
